Measured values taken from PubChem BioAssay (Tox21).
Values without a mark were called inactive. Results filed as inconclusive are left out. Entries that show only a call come without a potency. Activity calls are given as the source filed them. Unless noted, calls come from the whole dose curve; as a rule, active = well fitted curve in the direction sought with a large enough effect in the repeat runs; inconclusive = weak or mixed curves; inactive = no such curve, though single readings can be large; an effect the other way counts as inactive or inconclusive.

Assays:
[1] = biological target: Thyrotropin-releasing hormone receptor (Homo sapiens) (UniProt P34981); experiment: qHTS assay to identify small molecule agonists of the thyrotropin-releasing hormone receptor (TRHR) signaling pathway (AID 1346891; calls by dose curve; note: series mostly up to about 58 µM)
Thyrotropin-releasing hormone receptor (Homo sapiens), sequence (P34981 whole entry, looked up): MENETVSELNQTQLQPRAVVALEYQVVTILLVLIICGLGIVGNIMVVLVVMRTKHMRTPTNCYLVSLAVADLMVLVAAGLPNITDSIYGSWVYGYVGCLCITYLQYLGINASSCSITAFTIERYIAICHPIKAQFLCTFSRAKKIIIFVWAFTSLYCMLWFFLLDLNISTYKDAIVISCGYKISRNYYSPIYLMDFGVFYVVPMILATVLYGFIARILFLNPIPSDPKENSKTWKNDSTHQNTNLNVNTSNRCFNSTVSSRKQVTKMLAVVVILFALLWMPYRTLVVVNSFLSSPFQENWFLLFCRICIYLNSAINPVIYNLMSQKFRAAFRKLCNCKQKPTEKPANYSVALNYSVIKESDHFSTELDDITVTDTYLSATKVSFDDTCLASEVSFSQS
Method in brief: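 HEK293 cells expressing TRHR plated 18 h at 37 C/5% CO2, calcium dye-loaded 2 h at 37 C, then compound added (agonist mode); kinetic calcium fluorescence read 3 min at 1 s intervals; 15 concentrations in triplicate.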

[2] = Caspase-3/7 induction in CHO-K1 cells by small molecules, qHTS assay (AID 1346980); note: nearly all actives have a fitted effect of over 15% in size
Method in brief: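 Wild-type cells were seeded at 1,500 per well and settled 5 hr at 37 C, 5% CO2, then exposed to DMSO-dissolved compounds for 17 hr. Caspase-Glo 3/7 reagent was added, and luminescence was read after 30min at room temperature.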

[3] = Caspase-3/7 induction in HepG2 cells by small molecules, qHTS cell viability counter screen (AID 1346981); note: nearly all actives have a fitted effect of over 30% in size; note: potency is the fitted concentration of half-maximal effect
Method in brief: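 Steps: seed 2,000 HepG2 cells per well; incubate 5 hr at 37 C; pin-add compounds in DMSO; incubate 16 hr; add CellTiter-Fluor; after 1 hr at 37 C and 5% CO2, read fluorescence.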

[4] = biological target: Nuclear receptor subfamily 1 group I member 2 (Homo sapiens) (UniProt O75469); experiment: Human pregnane X receptor (PXR) small molecule agonists, qHTS assay (AID 1346982); note: nearly all actives have a fitted effect of over 35% in size; note: potency is the fitted concentration of half-maximal effect
Nuclear receptor subfamily 1 group I member 2 (Homo sapiens), sequence (O75469 whole entry, looked up): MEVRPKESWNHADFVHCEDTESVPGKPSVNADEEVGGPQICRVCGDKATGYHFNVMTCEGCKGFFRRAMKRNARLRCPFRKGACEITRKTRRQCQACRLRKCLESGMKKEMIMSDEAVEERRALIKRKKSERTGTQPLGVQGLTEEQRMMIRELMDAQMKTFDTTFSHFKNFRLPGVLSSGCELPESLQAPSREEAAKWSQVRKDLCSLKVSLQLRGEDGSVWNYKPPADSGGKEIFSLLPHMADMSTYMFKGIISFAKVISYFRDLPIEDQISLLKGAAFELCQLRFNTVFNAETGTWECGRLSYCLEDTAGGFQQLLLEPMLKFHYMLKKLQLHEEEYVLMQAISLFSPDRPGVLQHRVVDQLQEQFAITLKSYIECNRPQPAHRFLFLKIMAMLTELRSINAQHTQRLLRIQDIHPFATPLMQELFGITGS
Method in brief: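 Agonist mode qHTS: PXR-Luc HepG2 cells plated 5 hr before DMSO-dissolved compounds were pinned in, cultured 24 hr at 37 C, 5% CO2; ONE-Glo luminescence readout.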

[5] = biological target: Cytochrome P450 2C19 (Homo sapiens) (UniProt P33261); experiment: Cytochrome P450 Family 2 Subfamily C Member 19 (CYP2C19) small molecule antagonists: luciferase reporter qHTS assay (AID 1671197); note: nearly all actives have a fitted effect of over 65% in size; note: potency is the fitted concentration of half-maximal effect
Cytochrome P450 2C19 (Homo sapiens), sequence (P33261 whole entry, looked up): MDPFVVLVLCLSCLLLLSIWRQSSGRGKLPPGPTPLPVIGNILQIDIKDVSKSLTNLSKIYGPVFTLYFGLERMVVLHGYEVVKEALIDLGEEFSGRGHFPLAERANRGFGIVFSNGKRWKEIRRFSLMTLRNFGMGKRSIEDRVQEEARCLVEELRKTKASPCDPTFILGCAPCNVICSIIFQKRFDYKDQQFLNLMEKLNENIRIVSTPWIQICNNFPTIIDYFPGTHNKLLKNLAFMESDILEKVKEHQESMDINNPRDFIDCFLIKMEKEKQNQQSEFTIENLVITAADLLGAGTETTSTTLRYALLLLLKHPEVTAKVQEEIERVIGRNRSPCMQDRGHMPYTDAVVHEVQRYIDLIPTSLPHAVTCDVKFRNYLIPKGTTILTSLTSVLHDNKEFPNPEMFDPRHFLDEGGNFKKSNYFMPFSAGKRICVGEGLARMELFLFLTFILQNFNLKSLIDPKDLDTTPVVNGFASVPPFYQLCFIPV
Method in brief: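 P450-Glo CYP2C19 screening system; proluciferin substrate; DMSO compound stocks; 10 min RT preincubation; NADPH regeneration, 1 h at 37C; luciferin detection reagent, 20 min RT; luminescence as RLU.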

[6] = biological target: Cytochrome P450 1A2 (Homo sapiens) (UniProt P05177); experiment: Cytochrome P450 Family 1 Subfamily A Member 2 (CYP1A2) small molecule antagonists: luciferase reporter qHTS assay (AID 1671199); note: nearly all actives have a fitted effect of over 50% in size; note: potency is the fitted concentration of half-maximal effect
Cytochrome P450 1A2 (Homo sapiens), sequence (P05177 whole entry, looked up): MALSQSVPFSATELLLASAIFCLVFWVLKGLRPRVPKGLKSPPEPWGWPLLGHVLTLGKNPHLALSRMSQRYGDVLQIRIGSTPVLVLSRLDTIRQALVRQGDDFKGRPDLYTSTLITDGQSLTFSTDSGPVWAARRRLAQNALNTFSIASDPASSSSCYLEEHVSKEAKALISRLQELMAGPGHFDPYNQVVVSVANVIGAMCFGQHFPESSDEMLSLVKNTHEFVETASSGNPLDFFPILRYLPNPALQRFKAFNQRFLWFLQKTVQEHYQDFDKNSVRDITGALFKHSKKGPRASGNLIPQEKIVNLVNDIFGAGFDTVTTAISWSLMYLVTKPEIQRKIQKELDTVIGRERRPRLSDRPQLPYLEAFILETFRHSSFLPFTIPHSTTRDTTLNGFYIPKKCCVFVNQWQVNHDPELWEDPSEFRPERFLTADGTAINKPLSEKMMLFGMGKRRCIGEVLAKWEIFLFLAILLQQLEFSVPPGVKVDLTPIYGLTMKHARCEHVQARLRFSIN
Method in brief: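 Inhibition of CYP1A2 conversion of proluciferin to luciferin, detected by luminescence. Reaction run 1 h at room temperature with NADPH regeneration after brief compound preincubation.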

[7] = biological target: Voltage-gated inwardly rectifying potassium channel KCNH2 (Homo sapiens) (UniProt Q12809); experiment: Human Ether-a-go-go-Related Gene (hERG) channel small molecule antagonists: fluorescence cell-based qHTS assay (AID 1671200); note: nearly all actives have a fitted effect of over 50% in size; note: potency is the fitted concentration of half-maximal effect
Voltage-gated inwardly rectifying potassium channel KCNH2 (Homo sapiens), sequence (Q12809 whole entry, looked up): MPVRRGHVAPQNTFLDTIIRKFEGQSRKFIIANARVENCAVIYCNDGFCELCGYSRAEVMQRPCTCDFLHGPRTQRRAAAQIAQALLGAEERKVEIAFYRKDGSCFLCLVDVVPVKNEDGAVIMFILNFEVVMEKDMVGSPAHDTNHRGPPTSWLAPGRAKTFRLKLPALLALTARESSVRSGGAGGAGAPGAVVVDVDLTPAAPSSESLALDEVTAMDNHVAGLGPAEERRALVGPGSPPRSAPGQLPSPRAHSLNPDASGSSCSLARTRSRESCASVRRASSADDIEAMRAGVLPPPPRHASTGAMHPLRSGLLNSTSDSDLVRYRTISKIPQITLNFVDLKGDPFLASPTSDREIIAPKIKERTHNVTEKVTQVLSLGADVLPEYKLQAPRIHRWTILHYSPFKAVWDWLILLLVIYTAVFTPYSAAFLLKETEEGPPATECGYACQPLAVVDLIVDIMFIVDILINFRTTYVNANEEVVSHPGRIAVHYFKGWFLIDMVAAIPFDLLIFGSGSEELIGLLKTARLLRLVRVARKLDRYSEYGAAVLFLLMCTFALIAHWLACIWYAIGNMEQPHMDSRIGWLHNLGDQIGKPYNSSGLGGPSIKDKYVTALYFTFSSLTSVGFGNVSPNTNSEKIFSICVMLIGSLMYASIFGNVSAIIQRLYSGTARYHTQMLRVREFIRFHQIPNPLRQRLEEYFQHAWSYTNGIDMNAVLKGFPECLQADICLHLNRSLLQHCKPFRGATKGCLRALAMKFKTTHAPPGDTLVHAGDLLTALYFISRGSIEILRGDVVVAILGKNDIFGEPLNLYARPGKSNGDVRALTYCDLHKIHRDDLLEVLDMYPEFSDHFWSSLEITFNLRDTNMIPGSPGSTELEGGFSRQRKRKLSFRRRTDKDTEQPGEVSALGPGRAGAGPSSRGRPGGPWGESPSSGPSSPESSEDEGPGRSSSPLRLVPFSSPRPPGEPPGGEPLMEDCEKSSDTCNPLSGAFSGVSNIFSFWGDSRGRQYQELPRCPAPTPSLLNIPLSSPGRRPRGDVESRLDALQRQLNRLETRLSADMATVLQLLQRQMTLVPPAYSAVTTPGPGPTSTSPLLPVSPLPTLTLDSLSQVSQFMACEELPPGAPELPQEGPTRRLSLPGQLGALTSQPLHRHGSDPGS
Method in brief: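 hERG-U2OS cells plated overnight at 37 C, loaded with FluxOR II dye 1 h at RT in dark; after 10 min, thallium stimulus added. Fluorescence (480/540 nm) read kinetically for 2 min at 1 s intervals.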

[8] = Human pregnane X receptor (PXR) small molecule agonists, qHTS cell viability counter screen (AID 1346977); note: nearly all actives have a fitted effect of over 50% in size; note: potency is the fitted concentration of half-maximal effect
Method in brief: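 PXR-Luc HepG2 cells (2,000/well, 5% charcoal-stripped FBS) preincubated 5 hr, then exposed to compounds 24 hr at 37 C. Viability read in the same wells by CellTiter-Fluor fluorescence, reagent added at 23 hr, 1 hr incubation.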

[9] = Caspase-3/7 induction in CHO-K1 cells by small molecules, qHTS cell viability counter screen (AID 1346979); note: nearly all actives have a fitted effect of over 35% in size; note: potency is the fitted concentration of half-maximal effect
Method in brief: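 Wild-type CHO-K1 cells (1,500/well) treated with compound after 5 h plating; after 16 h at 37C, viability read as CellTiter-Fluor fluorescence following 1 h reagent incubation, in the same wells as the caspase read.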

[10] = biological target: Nuclear receptor subfamily 1 group I member 2 (Rattus norvegicus) (UniProt Q9R1A7); experiment: Rat pregnane X receptor (rPXR) activation by small molecules, qHTS assay (AID 1346983); settings: rPXR luciferase reporter cells, One-Glo luminescence, 24 h; max activation: stronger effect = higher value; note: nearly all actives have a fitted effect of over 20% in size
Nuclear receptor subfamily 1 group I member 2 (Rattus norvegicus), sequence (Q9R1A7 whole entry, looked up): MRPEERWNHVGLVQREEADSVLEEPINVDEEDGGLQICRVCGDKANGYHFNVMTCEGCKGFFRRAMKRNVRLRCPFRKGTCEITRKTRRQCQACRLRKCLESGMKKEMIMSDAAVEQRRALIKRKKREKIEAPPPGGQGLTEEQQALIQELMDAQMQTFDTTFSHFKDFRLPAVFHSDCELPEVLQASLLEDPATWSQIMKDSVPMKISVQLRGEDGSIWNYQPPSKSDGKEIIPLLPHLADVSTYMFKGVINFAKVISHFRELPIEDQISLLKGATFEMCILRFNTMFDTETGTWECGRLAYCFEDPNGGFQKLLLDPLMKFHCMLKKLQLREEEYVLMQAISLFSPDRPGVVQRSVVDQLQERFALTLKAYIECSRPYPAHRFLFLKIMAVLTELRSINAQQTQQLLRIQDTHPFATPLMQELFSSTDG
Method in brief: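 Cell-based rPXR luciferase reporter assay, 2,000 cells per well, rested 5hr at 37 C before compound addition in DMSO, then 24 hr at 37 C. One-Glo reagent was added and luminescence read after 30 min at room temperature.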

[11] = biological target: Nuclear receptor subfamily 1 group I member 2 (Homo sapiens) (UniProt O75469); experiment: Human pregnane X receptor (PXR) activation by small molecules, qHTS assay (AID 1346985); note: nearly all actives have a fitted effect of over 40% in size
Method in brief: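 DPX-2 cells (HepG2 co-transfected with a PXR response element and a CYP3A4-promoter luciferase construct) were seeded at 2,000 per well, rested 5 hr at 37C, then exposed to DMSO-dissolved compounds for 24 hr. Activation was read as luciferase luminescence.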

[12] = biological target: Cytochrome P450 2D6 (Homo sapiens) (UniProt P10635); experiment: Cytochrome P450 Family 2 Subfamily D Member 6 (CYP2D6) small molecule antagonists: luciferase reporter qHTS assay (AID 1671196); note: nearly all actives have a fitted effect of over 50% in size; note: potency is the fitted concentration of half-maximal effect
Cytochrome P450 2D6 (Homo sapiens), sequence (P10635 whole entry, looked up): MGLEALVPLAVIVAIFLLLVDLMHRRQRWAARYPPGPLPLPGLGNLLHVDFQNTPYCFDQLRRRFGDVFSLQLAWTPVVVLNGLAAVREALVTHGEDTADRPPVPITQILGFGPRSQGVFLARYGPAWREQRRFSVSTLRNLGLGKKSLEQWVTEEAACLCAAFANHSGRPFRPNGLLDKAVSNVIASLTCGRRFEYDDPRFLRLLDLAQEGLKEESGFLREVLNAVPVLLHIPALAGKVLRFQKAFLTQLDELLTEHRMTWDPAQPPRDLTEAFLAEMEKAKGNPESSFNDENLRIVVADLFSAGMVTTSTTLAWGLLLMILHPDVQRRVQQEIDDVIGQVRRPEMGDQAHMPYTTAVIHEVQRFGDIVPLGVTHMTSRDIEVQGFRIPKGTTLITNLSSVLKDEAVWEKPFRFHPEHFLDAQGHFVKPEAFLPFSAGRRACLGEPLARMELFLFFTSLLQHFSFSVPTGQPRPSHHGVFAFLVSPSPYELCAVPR
Method in brief: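 P450-Glo format: CYP2D6 converts a proluciferin substrate to luciferin in an NADPH-driven reaction lasting 1 h at room temperature. Light output, proportional to CYP2D6 activity, reflects interference by test chemicals.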

[13] = biological target: Cytochrome P450 2C9 (Homo sapiens) (UniProt P11712); experiment: Cytochrome P450 Family 2 Subfamily C Member 9 (CYP2C9) small molecule antagonists: luciferase reporter qHTS assay (AID 1671198); note: nearly all actives have a fitted effect of over 50% in size; note: potency is the fitted concentration of half-maximal effect
Cytochrome P450 2C9 (Homo sapiens), sequence (P11712 whole entry, looked up): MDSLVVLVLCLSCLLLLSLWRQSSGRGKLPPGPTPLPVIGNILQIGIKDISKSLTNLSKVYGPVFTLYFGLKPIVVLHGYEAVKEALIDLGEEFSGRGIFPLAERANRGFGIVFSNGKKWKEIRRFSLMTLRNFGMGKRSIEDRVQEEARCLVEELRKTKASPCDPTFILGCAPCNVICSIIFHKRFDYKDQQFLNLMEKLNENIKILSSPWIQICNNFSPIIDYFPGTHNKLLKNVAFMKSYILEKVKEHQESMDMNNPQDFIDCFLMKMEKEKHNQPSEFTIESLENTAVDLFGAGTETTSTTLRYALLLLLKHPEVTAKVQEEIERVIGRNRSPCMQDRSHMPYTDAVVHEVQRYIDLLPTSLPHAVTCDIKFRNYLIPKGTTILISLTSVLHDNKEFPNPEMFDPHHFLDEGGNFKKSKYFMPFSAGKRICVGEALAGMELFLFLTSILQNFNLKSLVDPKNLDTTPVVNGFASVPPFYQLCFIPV
Method in brief: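 CYP2C9 activity was measured with a P450-Glo proluciferin substrate. Enzyme–substrate mix was held with compound for 10 min at room temperature, then NADPH regeneration solution was added for 1 h at 37C. Luciferin product was read as luminescence.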

[14] = Caspase-3/7 induction in HepG2 cells by small molecules, qHTS assay (AID 1346978); note: nearly all actives have a fitted effect of over 15% in size
Method in brief: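 Wild-type HepG2 cells (2,000/well) were settled 5 h at 37 C, 5% CO2, then exposed to compounds in DMSO for 17 h. Caspase-3/7 activity was read by luminescence 30 min after adding Caspase-Glo 3/7 reagent at room temperature.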

[15] = biological target: Cytochrome P450 3A4 (Homo sapiens) (UniProt P08684); experiment: Cytochrome P450 Family 3 Subfamily A Member 4 (CYP3A4) small molecule antagonists: luciferase reporter qHTS assay (AID 1671201); note: nearly all actives have a fitted effect of over 50% in size; note: potency is the fitted concentration of half-maximal effect
Cytochrome P450 3A4 (Homo sapiens), sequence (P08684 whole entry, looked up): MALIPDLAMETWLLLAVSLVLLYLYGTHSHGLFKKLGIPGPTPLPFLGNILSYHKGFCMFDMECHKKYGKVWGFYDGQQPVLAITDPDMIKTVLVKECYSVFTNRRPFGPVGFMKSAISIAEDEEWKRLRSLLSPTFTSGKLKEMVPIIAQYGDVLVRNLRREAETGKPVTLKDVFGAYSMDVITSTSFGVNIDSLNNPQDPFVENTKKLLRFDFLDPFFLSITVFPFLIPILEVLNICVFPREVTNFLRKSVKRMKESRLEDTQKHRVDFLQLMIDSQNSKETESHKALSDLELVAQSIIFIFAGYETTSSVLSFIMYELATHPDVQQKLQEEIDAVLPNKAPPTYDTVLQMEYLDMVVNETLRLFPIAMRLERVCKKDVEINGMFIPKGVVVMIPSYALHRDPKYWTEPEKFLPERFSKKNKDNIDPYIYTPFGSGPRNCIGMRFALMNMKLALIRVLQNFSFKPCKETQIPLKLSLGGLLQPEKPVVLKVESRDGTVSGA
Method in brief: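 P450-Glo CYP3A4 luminescent assay: compounds preincubated 10 min at room temperature with enzyme and proluciferin substrate, NADPH regeneration added, 1 h room-temperature reaction, stopped with luciferin detection reagent; luminescence read after 20 min. Ketoconazole positive control.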

Row | SMILES | outcome [1] | Potency [2] | Potency [3] | Potency [4] | Potency [5] | Potency [6] | Potency [7] | Potency [8] | Potency [9] | max activation [10] [%] | Potency [11] | Potency [12] | Potency [13] | Potency [14] | Potency [15]
1 | O=c1[nH]nc(-c2ccc([N+](=O)[O-])o2)o1 | inactive | inactive | 54.5 µM (active) | 61.1 µM (active) | 79.6 µM (active) | 31.7 µM (active) | inactive | – | – | – | – | – | – | – | –
2 | CCCCCCCCCCCCSCCOCCO | inactive | inactive | inactive | – | – | 15.5 µM (active) | inactive | inactive | inactive | -0.35 | inactive | inactive | 24.5 µM (active) | – | –
3 | NC(=O)c1cc[n+](CC2=C(C(=O)[O-])N3C(=O)[C@@H](NC(=O)Cc4cccs4)[C@H]3SC2)cc1 | – | inactive | inactive | inactive | inactive | inactive | inactive | inactive | inactive | -2.94 | inactive | inactive | inactive | inactive | inactive
4 | CCCCCC1CCC(=O)O1 (stereo unspecified) | inactive | – | inactive | inactive | inactive | – | inactive | inactive | inactive | – | – | inactive | 89.4 µM (active) | – | inactive
5 | O=C(O)CCc1nc2ccccc2[nH]1 | inactive | – | inactive | inactive | – | inactive | – | inactive | inactive | – | – | inactive | inactive | – | inactive
6 | C=CCCC | inactive | inactive | inactive | inactive | inactive | inactive | inactive | inactive | – | – | – | inactive | inactive | – | inactive
7 | O=C(NC1CCN(CCc2c[nH]c3ccccc23)CC1)c1ccccc1 | inactive | inactive | inactive | inactive | inactive | inactive | 4.77 µM (active) | – | – | -9.19 | inactive | 1.95 µM (active) | inactive | inactive | –
8 | CC(C)=CCC/C(C)=C/C=N/O | inactive | inactive | inactive | 34.4 µM (active) | – | 39.9 µM (active) | – | inactive | inactive | – | – | 35.6 µM (active) | 39.9 µM (active) | – | 28.3 µM (active)
9 | O=c1[nH][nH]c2ccccc12 | inactive | inactive | inactive | inactive | 81.2 µM (active) | 10.2 µM (active) | inactive | inactive | inactive | – | – | inactive | – | – | 32.3 µM (active)
10 | O=C(O)c1ccccc1[N+](=O)[O-] | inactive | inactive | inactive | inactive | inactive | inactive | inactive | inactive | – | – | – | inactive | inactive | – | inactive
11 | C[C@H](N)C(=O)N[C@@H](C)C(=O)NC1[C@H]2CN(c3nc4c(cc3F)c(=O)c(C(=O)O)cn4-c3ccc(F)cc3F)C[C@@H]12 (stereo partly specified) | inactive | inactive | – | 21.1 µM (active) | inactive | – | inactive | – | 7.5 µM (active) | – | – | inactive | inactive | – | –
12 | Cc1ccc(NC=O)c(C)c1 | inactive | – | inactive | inactive | inactive | 35.6 µM (active) | inactive | inactive | inactive | – | – | inactive | inactive | – | –
13 | [O-][n+]1ccc(Cl)cc1 | – | – | – | inactive | – | inactive | inactive | inactive | inactive | – | – | – | inactive | inactive | inactive
14 | CCOC(=O)CC(O)(CC(=O)OCC)C(=O)OCC | – | inactive | inactive | inactive | 35.6 µM (active) | – | inactive | inactive | – | – | – | inactive | 8.94 µM (active) | inactive | inactive
15 | Oc1ccc(Oc2ccccc2)cc1 | – | inactive | – | 46.1 µM (active) | 26.8 µM (active) | – | inactive | inactive | – | – | – | 26.8 µM (active) | 26.8 µM (active) | inactive | inactive
16 | CC(C(=O)O)c1ccc(/C=C2\CCCCC2=O)cc1 (stereo unspecified) | – | inactive | inactive | – | – | inactive | – | inactive | inactive | – | – | – | inactive | inactive | inactive
17 | O=Cc1ccc([N+](=O)[O-])cc1 | – | inactive | inactive | – | – | – | inactive | inactive | inactive | – | – | – | – | inactive | –
18 | CC1(C)[C@@H]2CC[C@]3(C2)[C@@H]1C(=O)CCC3(C)C | – | inactive | – | 9.69 µM (active) | 39.9 µM (active) | inactive | inactive | inactive | inactive | – | – | 31.7 µM (active) | – | inactive | 17.8 µM (active)
19 | CCCCOC(=O)C(C)Oc1ccc(Oc2ccc(C(F)(F)F)cn2)cc1 (stereo unspecified) | – | inactive | inactive | inactive | 50.2 µM (active) | 22.4 µM (active) | 24.5 µM (active) | inactive | inactive | – | – | – | 22.4 µM (active) | inactive | inactive
20 | Cc1ccc(NC(=O)c2ccc(CN3CCN(C)CC3)cc2)cc1Nc1nccc(-c2cccnc2)n1 | – | inactive | – | – | inactive | inactive | – | 23.7 µM (active) | 23.7 µM (active) | -10.6 | – | inactive | inactive | inactive | –
21 | COc1ccc(/C(C)=C/C(=O)O)c(OC)c1 | – | inactive | inactive | inactive | inactive | inactive | inactive | inactive | inactive | – | – | inactive | inactive | – | inactive
